Assay [1] can be described thus: qHTS assay to identify aromatase inhibitors - cell viability counter screen (AID 743084).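 Also: cells stimulated with testosterone during compound exposure; nearly all actives have a fitted effect of over 55% in size.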 A general note: In qHTS, concentration-response curves come from the screen itself.
The nature of assay [2]: qHTS assay to identify small molecule that activate the aryl hydrocarbon receptor (AhR) signaling pathway - cell viability counter screen (AID 743086). Also: series mostly up to about 70 µM; nearly all actives have a fitted effect of over 45% in size. The method, boiled down: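 Cytotoxicity counter screen: CellTiter-Fluor signal (30 min, 37 C) in 4000 HepG2 cells/well carrying the DRE-luciferase reporter, following 24 h compound exposure at 37 C.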
The target of assay [3] is Peroxisome proliferator-activated receptor gamma (Homo sapiens) (UniProt P37231). Description: qHTS assay to identify small molecule agonists of the peroxisome proliferator-activated receptor gamma (PPARg) signaling pathway (AID 743094; active = well fitted activation curve with a large enough effect in the signal ratio in the repeat runs, not every such curve was filed as active; the % refers to the signal ratio). The method, boiled down: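 Agonism was assessed in a beta-lactamase reporter system, HEK293H cells with a stably integrated UAS-bla construct under PPARg control; the 17 h treatment at 37C preceded a 1 h room-temperature FRET substrate read.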

Assay [4] has the same target. The experiment in a line: qHTS assay to identify small molecule antagonists of the peroxisome proliferator-activated receptor gamma (PPARg) signaling pathway (AID 743191; calls by dose curve; also: series mostly up to about 63 µM; nearly all actives have a fitted effect of over 30% in size). The method, boiled down:
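Beta-lactamase reporter under UAS control in HEK293H PPARg-bla cells; compound treatment 17 h at 37C. Read-out: fluorescence intensity after 1 h room-temperature incubation with LiveBLAzer B/G FRET substrate.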

Assay [5] can be described thus: qHTS assay to identify small molecule antagonists of the peroxisome proliferator-activated receptor gamma (PPARg) signaling pathway - cell viability counter screen (AID 743194). Also: nearly all actives have a fitted effect of over 55% in size. In short, it runs like this:
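Viability was measured as CellTiter-Glo luminescence in GeneBLAzer PPARg UAS-bla HEK293H cells. These cells had been exposed 17 h at 37 C to compounds together with rosiglitazone at 50 nM final, with the beta-lactamase readout taken in the same wells.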

The nature of assay [6]: qHTS assay for small molecule agonists of the antioxidant response element (ARE) signaling pathway (AID 743202; active = well fitted activation curve with a large enough effect in the signal ratio in the repeat runs, not every such curve was filed as active; the % refers to the signal ratio; also: potency is read from the fitted curve at half-maximal effect). In short, it runs like this:
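Beta-lactamase reporter activity, read as fluorescence intensity, reflects ARE/Nrf2 pathway induction in HepG2 cells after 16 h compound exposure at 37 C; substrate loading was 2 h at room temperature.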

A short description of assay [7]: qHTS assay for small molecule agonists of the antioxidant response element (ARE) signaling pathway - cell viability counter screen (AID 743203; calls by dose curve; also: nearly all actives have a fitted effect of over 55% in size). In short, it runs like this: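 ATP content via CellTiter-Glo luminescence served as the viability measure. Cells: ARE-bla HepG2, 2,000 per well. Exposure: 16 hrs, 37C/5% CO2.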
Assay [8] can be described thus: qHTS assay to identify small molecule agonists of the peroxisome proliferator-activated receptor delta (PPARd) signaling pathway - cell viability counter screen (AID 743211). Also: nearly all actives have a fitted effect of over 55% in size. The method, boiled down:
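Luminescent ATP viability assay (CellTiter-Glo, 30 min RT) in UAS-bla HEK293H cells carrying the PPAR delta reporter construct, 3000 cells/well, after a 17 h compound treatment at 37 C.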

The nature of assay [9]: qHTS assay to identify small molecule antagonists of the peroxisome proliferator-activated receptor delta (PPARd) signaling pathway - cell viability counter screen (AID 743213). Also: nearly all actives have a fitted effect of over 50% in size. Also: potency is read from the fitted curve at half-maximal effect. In short, it runs like this: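 Luminescence from CellTiter-Glo, added after the bla read and incubated 30 min at room temperature, gives viability of HEK293H PPARd-bla cells exposed to compounds for 17 h at 37 C with 300 nM L165041.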

A short description of assay [10]: qHTS assay to identify small molecule agonists of the farnesoid-X-receptor (FXR) signaling pathway - cell viability counter screen (AID 743218). Also: nearly all actives have a fitted effect of over 45% in size. The method, boiled down: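 Quantitative HTS counter screen measuring ATP-based viability via CellTiter-Glo luminescence in HEK 293T cells carrying a UAS-driven beta-lactamase reporter, after 16 h compound exposure at 37 C.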

Assay [11] is described as follows: qHTS assay to identify small molecule antagonists of the farnesoid-X-receptor (FXR) signaling pathway - cell viability counter screen (AID 743221; active = well fitted cell-killing curve with a large enough effect in the repeat runs, not every such curve was filed as active; also: nearly all actives have a fitted effect of over 50% in size). In short, it runs like this:
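In GeneBLAzer FXR-UAS-bla HEK 293T cells stimulated with 50 uM chenodeoxycholic acid (final), compounds acted for 16 h at 37 C. Viability was assessed afterwards by CellTiter-Glo luminescence.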

Assay [12] deals with Vitamin D3 receptor (Homo sapiens) (UniProt P11473). The experiment in a line: qHTS assay to identify small molecule agonists of the vitamin D receptor (VDR) signaling pathway (AID 743222; calls by dose curve). In short, it runs like this: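 Tox21 cell reporter format: VDR-bla line, 16 h compound exposure in 5% CO2 at 37C, then fluorescence intensity after 2 h with LiveBLAzer B/G FRET substrate.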

Assay [13] shares this target. The experiment in a line: qHTS assay to identify small molecule antagonists of the vitamin D receptor (VDR) signaling pathway (AID 743223; active = well fitted inhibition curve with a large enough effect in the signal ratio in the repeat runs, not every such curve was filed as active; the % refers to the signal ratio). In short, it runs like this: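 Agonist 1alpha,25-dihydroxyvitamin D3 (3 nM in well) was added with each compound to VDR-bla cells preincubated 4 h. Cells stood 16 h at 37C, then FRET substrate 2 h at room temperature; fluorescence intensity recorded.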

In assay [14] the target is Aryl hydrocarbon receptor (Homo sapiens) (UniProt P35869). Description: qHTS assay to identify small molecule that activate the aryl hydrocarbon receptor (AhR) signaling pathway (AID 743085). Also: nearly all actives have a fitted effect of over 15% in size. Also: potency is read from the fitted curve at half-maximal effect.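 As to activation: HG2L7.5c1 human HepG2 liver cells with stably integrated DRE-driven firefly reporter; series mostly up to about 70 µM.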 The method, boiled down: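 24 h compound exposure, 37C, HepG2-derived HG2L7.5c1 cells with DRE-responsive luciferase. Readouts: fluorescence viability, then luminescence at room temperature after 30 min.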

Assay [15] is described as follows: qHTS assay for small molecule activators of the heat shock response signaling pathway - cell viability counter screen (AID 743209). Also: nearly all actives have a fitted effect of over 50% in size. In short, it runs like this:
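Compounds dissolved in DMSO were added to overnight-plated HSE-bla HeLa cells and left 5 h at 37 C. Cell viability was quantified by luminescence using CellTiter-Glo.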

The nature of assay [16]: qHTS assay for small molecule activators of the heat shock response signaling pathway (AID 743210; active = well fitted activation curve with a large enough effect in the signal ratio in the repeat runs, with a control signal flat, not every such curve was filed as active; the % refers to the signal ratio;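 also: HeLa cells with beta-lactamase reporter driven by heat shock elements; series mostly up to about 63 µM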). The method, boiled down: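 Fluorescence from a cleaved B/G FRET substrate (2.5 h, room temp) reports HSE-driven beta-lactamase in HeLa cells treated 5 h at 37 C with DMSO-dissolved compounds.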
For assay [17], the target named is Peroxisome proliferator-activated receptor delta (Homo sapiens) (UniProt Q03181). The experiment in a line: qHTS assay to identify small molecule agonists of the peroxisome proliferator-activated receptor delta (PPARd) signaling pathway (AID 743212; calls by dose curve). The method, boiled down: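 Steps: seed PPARd-bla HEK293H cells; incubate 5 h, 37 C, 5% CO2; add compounds in DMSO; incubate, 37 C; add LiveBLAzer B/G FRET substrate; hold 2 h at room temperature; measure fluorescence.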

For assay [18] the target is unchanged. Description: qHTS assay to identify small molecule antagonists of the peroxisome proliferator-activated receptor delta (PPARd) signaling pathway (AID 743215; active = well fitted inhibition curve with a large enough effect in the signal ratio in the repeat runs, not every such curve was filed as active; the % refers to the signal ratio;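 also: cells stimulated with agonist L165041 at 300 nM final during compound exposure; series mostly up to about 62 µM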). In short, it runs like this:
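Here, a reporter line (HEK293H, beta-lactamase under a UAS) measures PPARd signaling. Compounds are tested against agonist L165041 at 300 nM final concentration over 17 h at 37 C, with fluorescence read after substrate.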

The target in assay [19] is Bile acid receptor (Homo sapiens) (UniProt Q96RI1). The experiment in a line: qHTS assay to identify small molecule antagonists of the farnesoid-X-receptor (FXR) signaling pathway (AID 743217; active = well fitted inhibition curve with a large enough effect in the signal ratio in the repeat runs, not every such curve was filed as active; the % refers to the signal ratio). The method, boiled down:
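Test compounds are pin-transferred onto FXR-bla HEK 293T cells, then chenodeoxycholic acid is added at 50 uM final. After 16 h at 37 °C, LiveBLAzer B/G substrate is applied for 2 h at room temperature and fluorescence read.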

The target is the same in assay [20]. Description: qHTS assay to identify small molecule agonists of the farnesoid-X-receptor (FXR) signaling pathway (AID 743220; active = well fitted activation curve with a large enough effect in the signal ratio in the repeat runs, not every such curve was filed as active; the % refers to the signal ratio). The method, boiled down:
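FXR-UAS-bla HEK 293T cells carrying a UAS-driven beta-lactamase reporter were plated for 5 h at 37C/5% CO2, then exposed to DMSO-dissolved Tox21 10K compounds for 16 h at 37C. A LiveBLAzer B/G FRET substrate was loaded for 2 h at room temperature before fluorescence reading.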

Structures are written as SMILES. Several values for one entry are separate records, joined by “and”; a condition that tells them apart may be missing. Equal values may be shown once. Inconclusive results are not listed. Some compounds were tested as several samples or in several runs, with calls that do not always agree. Activity calls are given as the source filed them. Unless noted, calls follow the shape of the dose curve; as a rule, active = well fitted curve in the direction sought with a large enough effect in the repeat runs; inconclusive = weak or mixed curves; inactive = no such curve, though single readings can be large; an effect the other way counts as inactive or inconclusive.

Chain of Peroxisome proliferator-activated receptor delta (Homo sapiens) (Q03181 whole entry, looked up): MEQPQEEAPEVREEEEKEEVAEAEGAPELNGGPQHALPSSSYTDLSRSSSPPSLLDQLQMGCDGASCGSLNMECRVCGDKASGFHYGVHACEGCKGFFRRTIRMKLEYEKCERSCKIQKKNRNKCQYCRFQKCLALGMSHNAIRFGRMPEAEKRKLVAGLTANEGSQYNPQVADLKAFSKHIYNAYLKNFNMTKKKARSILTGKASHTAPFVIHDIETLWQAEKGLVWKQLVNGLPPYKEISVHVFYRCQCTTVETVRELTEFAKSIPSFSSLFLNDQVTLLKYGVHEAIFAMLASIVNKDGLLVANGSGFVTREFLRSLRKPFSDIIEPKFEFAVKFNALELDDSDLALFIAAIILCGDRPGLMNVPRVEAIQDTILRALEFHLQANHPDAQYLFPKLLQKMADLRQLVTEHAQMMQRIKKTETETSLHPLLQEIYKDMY
Chain of Aryl hydrocarbon receptor (Homo sapiens) (P35869 whole entry, looked up): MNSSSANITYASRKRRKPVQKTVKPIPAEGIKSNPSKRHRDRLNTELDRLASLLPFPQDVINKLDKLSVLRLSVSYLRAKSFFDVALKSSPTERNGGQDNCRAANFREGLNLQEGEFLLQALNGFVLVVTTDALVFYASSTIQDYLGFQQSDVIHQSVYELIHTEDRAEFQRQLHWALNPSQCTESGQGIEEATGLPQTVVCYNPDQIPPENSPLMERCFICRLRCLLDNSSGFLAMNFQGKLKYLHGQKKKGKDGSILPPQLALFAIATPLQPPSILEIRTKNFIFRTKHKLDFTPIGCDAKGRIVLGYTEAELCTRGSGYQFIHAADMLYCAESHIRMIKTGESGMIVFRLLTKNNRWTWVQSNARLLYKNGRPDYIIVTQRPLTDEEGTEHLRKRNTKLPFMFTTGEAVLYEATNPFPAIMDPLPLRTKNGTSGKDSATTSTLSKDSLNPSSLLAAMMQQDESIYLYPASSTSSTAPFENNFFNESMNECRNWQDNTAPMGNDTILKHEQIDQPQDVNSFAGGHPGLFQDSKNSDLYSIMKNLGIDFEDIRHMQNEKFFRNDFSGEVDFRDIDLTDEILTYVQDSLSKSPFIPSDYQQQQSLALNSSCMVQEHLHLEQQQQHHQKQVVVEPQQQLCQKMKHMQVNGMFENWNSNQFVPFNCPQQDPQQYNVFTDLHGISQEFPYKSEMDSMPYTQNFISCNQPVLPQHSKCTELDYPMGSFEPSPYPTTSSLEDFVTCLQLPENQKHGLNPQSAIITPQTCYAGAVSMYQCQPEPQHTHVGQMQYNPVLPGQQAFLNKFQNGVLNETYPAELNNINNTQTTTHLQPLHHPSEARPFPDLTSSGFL
Chain of Bile acid receptor (Homo sapiens) (Q96RI1 whole entry, looked up): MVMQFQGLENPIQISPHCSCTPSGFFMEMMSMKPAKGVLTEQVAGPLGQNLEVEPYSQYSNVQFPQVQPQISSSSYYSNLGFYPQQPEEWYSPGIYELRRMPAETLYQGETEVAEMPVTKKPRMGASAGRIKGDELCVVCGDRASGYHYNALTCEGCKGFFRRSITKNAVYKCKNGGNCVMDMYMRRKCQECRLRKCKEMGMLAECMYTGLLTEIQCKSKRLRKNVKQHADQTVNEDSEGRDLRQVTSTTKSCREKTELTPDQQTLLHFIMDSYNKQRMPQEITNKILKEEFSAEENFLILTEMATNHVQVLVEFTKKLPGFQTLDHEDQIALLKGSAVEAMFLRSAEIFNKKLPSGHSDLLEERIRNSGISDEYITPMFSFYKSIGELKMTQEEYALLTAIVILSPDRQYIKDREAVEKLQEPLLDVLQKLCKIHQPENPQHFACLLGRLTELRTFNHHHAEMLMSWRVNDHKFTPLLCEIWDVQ
Chain of Peroxisome proliferator-activated receptor gamma (Homo sapiens) (P37231 whole entry, looked up): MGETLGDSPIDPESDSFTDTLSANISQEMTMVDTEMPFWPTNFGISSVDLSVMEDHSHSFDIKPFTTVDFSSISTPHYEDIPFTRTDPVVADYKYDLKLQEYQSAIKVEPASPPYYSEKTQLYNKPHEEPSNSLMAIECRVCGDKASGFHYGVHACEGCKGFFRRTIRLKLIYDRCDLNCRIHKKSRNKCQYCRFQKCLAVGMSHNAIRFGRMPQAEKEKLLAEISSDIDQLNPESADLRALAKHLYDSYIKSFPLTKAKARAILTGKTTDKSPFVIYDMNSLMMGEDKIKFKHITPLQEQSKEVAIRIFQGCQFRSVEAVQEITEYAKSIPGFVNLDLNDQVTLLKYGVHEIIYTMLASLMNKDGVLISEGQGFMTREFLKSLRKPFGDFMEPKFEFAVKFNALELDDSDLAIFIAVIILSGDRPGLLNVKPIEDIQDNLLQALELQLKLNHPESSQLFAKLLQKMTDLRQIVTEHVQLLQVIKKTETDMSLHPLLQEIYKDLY
Chain of Vitamin D3 receptor (Homo sapiens) (P11473 whole entry, looked up): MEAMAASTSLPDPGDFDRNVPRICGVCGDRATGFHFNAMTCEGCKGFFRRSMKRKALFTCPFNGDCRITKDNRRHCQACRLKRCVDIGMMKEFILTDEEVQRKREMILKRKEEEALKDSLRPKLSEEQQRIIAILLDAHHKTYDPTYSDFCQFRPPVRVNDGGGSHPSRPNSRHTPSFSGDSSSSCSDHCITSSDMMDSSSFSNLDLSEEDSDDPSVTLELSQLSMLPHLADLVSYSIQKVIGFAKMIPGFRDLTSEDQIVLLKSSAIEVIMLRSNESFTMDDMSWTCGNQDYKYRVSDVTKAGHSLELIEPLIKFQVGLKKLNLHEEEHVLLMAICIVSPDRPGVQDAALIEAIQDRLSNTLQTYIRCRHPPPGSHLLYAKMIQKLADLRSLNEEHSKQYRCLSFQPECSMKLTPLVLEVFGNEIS

As for `OC[C@@H](O)[C@@H](O[C@@H]1O[C@H](CO)[C@H](O)[C@H](O)[C@H]1O)[C@H](O)[C@@H](O)CO`, the Potency entry in assay [1], in assay [2], in [4], in assay [5], in assay [6] and in assay [7] was “inactive” throughout. The Potency result in [8], in assay [9], in [10] and in assay [11] was “inactive” in each case. For the same compound, the outcome in assay [3], in assay [12] and in [13] was inactive.

For the compound `COCCOCCOCCO`, the Potency entry in assay [1], in [14], in assay [2], in assay [5], in assay [6] and in assay [7] was “inactive” in each case. Besides, the Potency result in assay [15], in assay [8], in [9], in [10] and in assay [11] was “inactive” each time. Also, the compound was classed as inactive in assay [16], in assay [17], in [12] and in [13].

In the case of `COC(=O)c1ccc(C)cc1`, the Potency result in assay [1], in [14], in assay [2], in [6], in assay [7] and in [15] was “inactive” throughout. For the same compound, the Potency result in [8], in assay [9], in assay [19], in assay [10] and in [11] was “inactive” in each case. Besides, the call in assay [16], in assay [17], in assay [18], in assay [20], in assay [12] and in assay [13] was inactive.

Turning to `ClC/C=C/CCl`, the Potency entry in assay [1], in assay [2], in assay [4], in assay [7], in assay [15] and in assay [8] was “inactive” each time. The Potency result in [9], in assay [10] and in assay [11] was “inactive” each time. Further, the result in assay [3], in assay [16], in assay [17], in assay [18], in assay [12] and in assay [13] was inactive. Further, the Potency in assay [6] was 24.1 µM (active) and 24.5 µM (active).

On to `C=C[C@H]1CN2CC[C@H]1C[C@H]2[C@H](O)c1ccnc2ccc(OC)cc12`, for which the Potency result in assay [1], in assay [2], in assay [5], in assay [7], in assay [15] and in [8] was “inactive” each time. Moreover, the Potency result in [10] and in assay [11] was “inactive” throughout. For the same compound, the compound was classed as inactive in assay [17] and in assay [18].

Consider `O=C1OC2(c3ccccc31)c1cc(I)c(O)c(I)c1Oc1c2cc(I)c(O)c1I`, for which the Potency in assay [14] was 23.7 µM (active) and inactive; in assay [9] it was “inactive and 33.4 µM (active)”. Besides, the Potency entry in [6], in assay [7], in assay [15], in assay [8], in assay [10] and in [11] was “inactive” each time. Further, the compound was called inactive in assay [16], in assay [17], in assay [18] and in assay [13].

For `CN1CCOCC1`, the Potency result in assay [1], in assay [14], in assay [2], in assay [6], in [7] and in assay [15] was “inactive” in each case. For the same compound, the Potency entry in assay [8], in [9], in assay [10] and in assay [11] was “inactive” throughout. Besides, the result in assay [16], in assay [12] and in assay [13] was inactive.

For the origin of these results see PubChem BioAssay (Tox21).
